Data: PubChem BioAssay
Measured potencies and affinities stand elsewhere. Activity calls are given as the source filed them. No cut-off is given here; in the data, nearly all actives have IC50 up to about 0.91 µM.

The compounds below were run against Calcium-dependent protein kinase 4 (Plasmodium falciparum (isolate 3D7)) (UniProt Q8IBS5) (assay: PfCDPK4 kinase inhibitors, biochemical, TCAMS library (AID 1159588)). Conditions: recombinant PfCDPK4, Kinase-Glo ATP depletion luminescence.
Chain of Calcium-dependent protein kinase 4 (Plasmodium falciparum (isolate 3D7)) (Q8IBS5 whole entry, looked up): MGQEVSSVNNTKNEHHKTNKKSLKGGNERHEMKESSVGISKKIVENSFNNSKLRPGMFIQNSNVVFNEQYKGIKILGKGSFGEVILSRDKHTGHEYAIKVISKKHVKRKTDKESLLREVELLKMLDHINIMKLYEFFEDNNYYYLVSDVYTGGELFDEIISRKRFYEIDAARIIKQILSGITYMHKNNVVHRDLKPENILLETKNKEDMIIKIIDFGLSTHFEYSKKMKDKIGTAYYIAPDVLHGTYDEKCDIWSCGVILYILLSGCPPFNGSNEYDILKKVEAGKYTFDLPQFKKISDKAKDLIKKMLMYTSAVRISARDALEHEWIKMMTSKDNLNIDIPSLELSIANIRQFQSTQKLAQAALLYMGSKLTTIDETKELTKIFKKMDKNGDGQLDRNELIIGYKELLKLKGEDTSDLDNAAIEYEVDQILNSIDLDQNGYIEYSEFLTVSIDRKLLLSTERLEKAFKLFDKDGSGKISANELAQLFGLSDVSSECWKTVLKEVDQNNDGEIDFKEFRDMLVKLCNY

outcome, inactive:
COc1ccc(Cn2c(Nc3cccc(C(F)(F)F)c3)nc3cc(C(=O)NCCN4CCCC4)cnc32)cc1Cl
O=C(Nc1cccc(C(F)(F)F)c1)c1cc([N+](=O)[O-])cc2cn[nH]c12
CSc1nc2cc3c(cc2n1C(=O)c1ccc(C)cc1)OCCO3
COc1ccccc1-c1cccc(-c2cccc(NC(=O)c3ccc([N+](=O)[O-])o3)c2)n1
COc1ccc2ncc(C#N)c(CCN3CCC(NCc4cnc5c(c4)OCCO5)CC3)c2n1
C[C@H](N[C@H]1CCCc2c1[nH]c1ccc(Br)cc21)c1ccccc1
CS(=O)(=O)n1c(CN2CCN(c3ncc(C(F)(F)F)cc3Cl)CC2)nc2ccccc21
O=C(COc1ccccc1)N(Cc1ccc(-c2ccc(CNC3Cc4ccccc4C3)cc2)cc1)C1CCNCC1
CN(C)S(=O)(=O)c1ccc(Nc2nc(NCCC3C=NC=N3)nc3cc[nH]c(=O)c23)cc1 (stereo not given)
COc1ccc2nccc([C@@H](O)CN3CCC(NCc4nc5c(OCc6ccccc6)cccc5[nH]4)CC3)c2c1
COc1ccc2ncc(F)c(CCN3CCC(NCc4cc(C)c5c(c4)OCCO5)CC3)c2n1
C[C@H](Cc1ccc(OCCNC[C@H](O)c2cccc(Cl)c2)cc1)NC[C@H](O)c1ccc(Cl)c(Cl)c1
c1cc(CN2CCc3ccccc3CC2)cc(-c2c[nH]c3nc(NC4CCCC4)ncc23)c1
CCSc1ccc(C)cc1CON1C(N)=NC(N)=NC1(C)C
Cc1ccc(S(=O)(=O)NC2=NC(C)(C)N(OCc3ccc(Cl)c(Cl)c3)C(N)=N2)cc1
CC(C)n1cc2c(ccc3nc(N)nc(N)c32)n1
CCN(CC)CCNc1nc(C=Cc2ccc(Cl)cc2)nc2cc3ccccc3cc12
Cc1cccc(C(=O)N2CCN(Cc3cccc(NC(=O)c4ccco4)c3)CC2)c1
CC1(CCN2CCC(c3c[nH]c4cnccc34)CC2)CCCc2c(Br)cccc2C1=O (stereo not given)
CC(C)N(CC(=O)c1ccc(O)c(C(=O)O)c1)Cc1ccccc1
O=C(COc1ccccc1Cc1ccccc1)Nc1cc(Cl)ccc1-n1cncn1
Cc1ccccc1C1CCN(c2ccc(C(=O)Nc3ccccc3)cn2)CC1
COc1ccc(CCNC(C)Cc2ccc(C(=O)Nc3ccc(CC(C)NCCc4cccc(Cl)c4)cc3)cc2)cc1 (stereo not given)
CC1(C)N=C(N)N=C(N)N1OCC1CCCCC1
Cc1cc(N[C@@H](CC(C)C)C(=O)NCc2cccs2)nc(Nc2ccccc2)n1
COc1cc(Cc2cnc(N)nc2N)cc(OCCCCCC(N)=O)c1OC
CCn1ccc2c3c(N)nc(N)nc3ccc21
COc1ccc(-c2ccc(NC(=O)c3ccc(C#N)cc3)cc2)cc1CN(C)CCN(C)C
COCCN1CCC(N(Cc2ccc(-c3ccc(OC(F)(F)F)cc3)cc2)C(=O)Cn2c(CCc3cccc(F)c3F)cc(=O)c3ccccc32)CC1
CC(C)CCN(Cc1cncn1Cc1ccccc1F)C(=O)c1cncc(-c2ccccc2)c1
Nc1cccc(CNCc2ccc(-c3ccc(-c4nc5ccc(F)cc5[nH]4)s3)cc2)c1
CC(C)CC1c2[nH]c3ccccc3c(=O)c2CN1C(=O)OC(C)(C)C (stereo not given)
Cc1cccc(CC(N)=NCCCCCCN=C(N)Cc2cccc(C)c2)c1
CN1CCN(c2ccnc3ccc(NC(=O)Nc4ccc(-c5ccccc5)cc4)cc23)CC1
Cc1ccc2c(OCCN3CCC(Cc4ccc5c(c4)NC(=O)CO5)CC3)cc(F)cc2n1
Cc1nn(-c2ccc(Cl)cc2)c2[nH]c(CN3CCN(c4cccc(Cl)c4)CC3)cc(=O)c12
CC(CN(C)C)C(=O)Nc1cccc(-c2ccc(-c3nc4ccccc4[nH]3)s2)c1 (stereo not given)
CN1CCN(CCCN(Cc2ccc(-c3cccc(CNCc4ccc5c(c4)OCO5)c3)cc2)C(=O)Nc2ccccc2)CC1
Cc1cnc(Nc2ccccc2)nc1N[C@@H](CCCN)C(=O)Nc1ccccc1
CC(C)(C)SCC(O)Cn1c2ccc(Br)cc2c2cc(Br)ccc21 (stereo not given)
